These results are taken from PubChem BioAssay AID1745850 (National Center for Advancing Translational Sciences (NCATS), 2022).

Each structure is given as a SMILES string. In all, about 2,100 compounds went through this assay and about 260 (12%) were called active. Another 58% or so got no clear call; they are omitted. Calls follow the shape of the dose curve; as a rule, active = well fitted cell-killing curve with a large enough effect; inconclusive = small, poorly fitted or top-dose-only effect, or effect the other way; inactive = flat fitted curve, though single readings scatter. The list shows a part of the results. Where a call stands in place of a potency, no number is given.
Potency is read from the fitted curve at half-maximal effect.

The assay in a line: Viability Counterscreen for Confirmatory qHTS for Inhibitors of ATXN expression. Also: nearly all actives have a fitted effect of over 50% in size. The note with it: HEK-293 ATXN2-luc cells viability, CellTiter-Fluor, 24 h. Put shortly: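 Cells with an ATXN2-luciferase reporter were dosed in a dilution series for 24 h at 37 degrees C. Viability was read first with Gly-Phe-AFC at 25 uM final (fluorescence, ex 405/em 540), then SteadyGlo luminescence. Medium-only wells defined 100% inhibition.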
A general note: A counterscreen serves to expose hits that act by an unwanted route or on another target.
With `CC(=O)Oc1ccc(Nc2ccccc2)cc1`, the Potency result is “inactive”.
Under `O=S(=O)(Nc1cccc2cccnc12)c1ccccc1` stands 1.78 µM (active); under `O=C(N/N=C\c1cc(Cl)ccc1O)c1ccc(S(=O)(=O)N2CCCCC2)cc1`, “inactive”.
Regarding `CCOC(=O)c1c(SCCN2CCCC2)n(-c2ccccc2)c(=S)n(-c2ccccc2)c1=O`, the Potency is 2.51 µM (active).
Next, `CC[n+]1c(/C=C/c2c[nH]c3ccccc23)ccc2cc(C)ccc21`: 15.8 µM (active).
On to `CCn1c2ccccc2c2cc(NC(=O)COC(=O)c3cc(S(=O)(=O)N4CCCCC4)ccc3Cl)ccc21`, for which the Potency result is “inactive”.
Under `COc1ccc(CCNC2=C(Cl)C(=O)N(Cc3ccccc3)C2=O)cc1OC` stands “inactive”.
Under `Cc1cc(C)cc(NC(=O)CCc2nc3sc4c(c3c(=O)[nH]2)CCCC4)c1` stands “inactive”; under `COc1cc(C#Cc2c(-c3cncn3C)n(C)c3ccc(-c4cnc(N5CCOCC5)nc4)cc23)cc(OC)c1`, “inactive”; under `Cn1c(S(=O)(=O)c2ccc([N+](=O)[O-])cc2)nc(Br)c1Br`, “inactive”.
Next, `CN1C/C(=C/c2cccnc2)C(=O)/C(=C/c2cccnc2)C1`: “inactive”; `CN(C)CCC(c1ccc(Br)cc1)c1ccccn1` (stereo not given): “inactive”.
Take `CN1CCC2(CC1)N=C(c1ccc(F)cc1)C(=S)N2C(=O)c1ccc(C(C)(C)C)cc1`: the Potency result is “inactive”.
Under `Cc1ccnc(NC(=O)CCCc2c[nH]c3ccccc23)c1` stands “inactive”.
Under `CC(=O)Nc1ccc(NC2=Nc3ccccc3N3C2=Nc2c(c(C)nn2-c2ccccc2)C3c2ccccc2)cc1` (stereo not given) stands “inactive”; under `O=C(Nc1ccc(Cl)cc1)Nc1nc(-c2sccc2Br)cs1`, 10 µM (active); under `COc1c(C)cccc1C(=O)Nc1ccc(N2CCN(C(=O)c3ccccc3C)CC2)cc1`, 25.1 µM (active).
Regarding `O=C(CCC(=O)Nc1ccc(Br)cc1)N/N=C/c1ccccc1O`, the Potency entry was “inactive”.
Under `O=C(NCCc1ccccc1)c1ccc2nccnc2c1` stands “inactive”.
Next, `OC1(c2ccc(Cl)cc2)CCN(Cc2c[nH]c3ccccc23)CC1`: “inactive”; `CC1CCN(C(=O)c2cc3nc(-c4ccccc4)cc(-c4ccccc4)n3n2)CC1`: “inactive”.
Regarding `CN(C)CCCN(C(=O)c1ccco1)c1nc2cc3c(cc2s1)OCO3`, the Potency result is “inactive”.
In the case of `COc1ccccc1OCCN1CSC(=S)N(C)C1`, the Potency was 20 µM (active).
Regarding `COc1ccc(-c2c[n+]3c4n2CCCCC4=C(c2ccc(Br)cc2)C3)cc1`, the Potency entry was “inactive”.
As for `Cc1cc(N/N=C/c2ccccc2[N+](=O)[O-])nc(-n2nc(C)cc2C)n1`, the Potency is 12.6 µM (active).
Next, `O=C(c1cc(COc2cccc(C(F)(F)F)c2)on1)N1CCC(c2ccncc2)CC1`: “inactive”; `CCc1nc2c(OCc3ccc(Cl)cc3Cl)cccn2c1N(C=O)Cc1ccc(OC)cc1`: “inactive”; `Cc1cc(C(=O)CN2C(=O)c3ccccc3S2(=O)=O)c(C)n1C(C)C`: “inactive”.
Turning to `CCOc1ccccc1NC(=O)CCCc1nc2ccccc2c(=O)[nH]1`, the Potency result is “inactive”.
`NS(=O)(=O)c1ccc(N2N=C(c3ccccc3)CC2c2ccc(F)cc2)cc1` (stereo not given): the Potency result is “inactive”.
With `O=C(Nc1cccc2cccnc12)c1csc(COCCO)n1`, the Potency entry was “inactive”.
Take `O=[N+]([O-])c1ccc(O)c(/C=N\N=C2c3ccccc3-c3ccccc32)c1`: the Potency was 12.6 µM (active).
Under `O=C(NN=Cc1ccc(O)cc1O)c1ccccc1NS(=O)(=O)c1cccs1` stands “inactive”; under `O=C(CSc1nnc(-c2ccccc2)o1)Nc1ccccc1F`, “inactive”; under `CCCOc1ccc(C(=O)NC(=S)NNC(=O)c2c(-c3ccccc3)noc2C)cc1`, “inactive”.
Next, `C/C(=N\NC(=O)CN1CCCCC1)c1ccccc1O`: “inactive”.
For the compound `CCN(CC)CCC(c1ccc2c(c1)OCO2)c1c(OC)cc(OC)c2c(-c3ccccc3)cc(=O)oc12` (stereo not given), the Potency was 20 µM (active).
As to `O=C(CNC(=O)c1cccc(Br)c1)N/N=C/c1cc(Br)cc(Br)c1O`, the Potency entry was “inactive”.
`N#C/C(=C\C=C\c1ccccc1[N+](=O)[O-])C(=O)NC1CCCCC1`: the Potency is 20 µM (active).
For `C=CCOc1ccc(CNc2ccc3[nH]c(=O)[nH]c3c2)cc1OC`, the Potency result was “inactive”.
Under `Cn1nnnc1Sc1ncnc2scc(Br)c12` stands 20 µM (active).
For the compound `C=CCOC(=O)C1=C[C@@H](c2ccc3c(c2)OCO3)C[C@@H](OCCCCO)O1`, the Potency result is “inactive”.
For `Cc1ccc(CN2CC(C(=O)Nc3ncc(C)s3)CC2=O)cc1` (stereo not given), the Potency entry was “inactive”.
Under `CC1=CC(C)(C)N2C(=O)C3(SCC(=O)N3c3ccc(F)cc3)c3cc(C)cc1c32` (stereo not given) stands “inactive”.
Next, `Fc1ccc2[nH]c3c(NCc4ccccc4)ncnc3c2c1`: “inactive”; `CCCc1nc2c(c(=O)c3ccccc3n2C)c(=O)n1C1CCCCCC1`: 28.2 µM (active); `Cc1cccc(/C=N/NC(=O)c2cccc(Cl)c2)n1`: “inactive”.
Under `CCn1c2ccccc2c2cc(/C=C(/C#N)C(N)=S)ccc21` stands “inactive”; under `Cc1nn2c(NCc3ccccn3)c3c(nc2c1-c1ccccc1)CCC3`, 11.2 µM (active); under `Clc1ccc(CSc2ccc(-c3ccccn3)nn2)cc1`, “inactive”.
In the case of `Cn1c(CCc2nc3ccccc3[nH]2)nnc1SCC#N`, the Potency result was “inactive”.
On to `CCOC(=O)c1ccc(/C=C2/C=C(c3ccccc3)N(c3ccc(Cl)c(C(=O)O)c3)C2=O)cc1`, for which the Potency entry was “inactive”.
`Cc1ccc(S(=O)(=O)c2c(N)n(CC3CCOC3)c3nc4ccccc4nc23)cc1` (stereo not given): the Potency entry was “inactive”.
For the compound `O=C(CC1Sc2ccccc2NC1=O)NNc1cccc(Cl)c1Cl` (stereo not given), the Potency entry is “inactive”.
`COc1ccc2[nH]c3c(N4CCC(O)(c5cccc(C(F)(F)F)c5)CC4)ncnc3c2c1`: the Potency is 3.16 µM (active).
Under `Cn1c(/C=C/c2ccc(Cl)cc2Cl)c([N+](=O)[O-])c(=O)n(C)c1=O` stands 22.4 µM (active).
Next, `NCCCCCc1nnc(SCc2ccccc2Cl)o1`: “inactive”; `Cc1cc(Cl)ccc1-c1cc2nc(NCCCN(C)C)n(C)c(=O)c2s1`: “inactive”; `CCOC(=O)COc1ccc(Br)cc1/C=C/c1[nH]c(=O)[nH]c(=O)c1[N+](=O)[O-]`: “inactive”.
On to `CC(C(=O)c1ccc(-c2ccccc2)cc1)[n+]1cccc(NC(=O)c2ccccc2)c1` (stereo not given), for which the Potency entry was “inactive”.
Turning to `CCn1c(-c2ccc(C)cc2)nn(CC(=O)NCCc2ccccc2)c1=S`, the Potency result was “inactive”.
For the compound `CN1Cc2c(N3CCOCC3)nc3sc(C(=O)c4ccccc4)c(N)c3c2CC1(C)C`, the Potency entry is “inactive”.
Under `Cn1c(/C=C/c2ccc(Cl)cc2)c([N+](=O)[O-])c(=O)n(C)c1=O` stands 22.4 µM (active).
Next, `Cc1c(C(=O)N2c3ccccc3Sc3ccccc32)cccc1[N+](=O)[O-]`: “inactive”; `COc1cccc(/C=N/NC(=O)CC(C)O)c1OC/C=C/c1ccccc1` (stereo not given): “inactive”.
For the compound `Cc1cc(C(=O)CN2C(=O)c3ccccc3S2(=O)=O)c(C)n1CC1CCCO1` (stereo not given), the Potency entry was “inactive”.
In the case of `COc1ccc(Cc2nnc(N/N=C/c3ccccc3O)[nH]c2=O)cc1OC`, the Potency is 4.47 µM (active).
Next, `O=C(Nc1nonc1-c1ccc(Cl)cc1)c1ccccc1`: “inactive”.
In the case of `O=[N+]([O-])c1ccc(O)c(/C=N/Nc2ccccn2)c1`, the Potency was 10 µM (active).
Consider `CCc1cc2c(=O)c(-c3cnn(-c4ccccc4)c3)coc2c(CN2CCOCC2)c1O`, for which the Potency result is “inactive”.
On to `Cc1cc(C)nc(/N=C(\N)Nc2ccc(C(C)C)cc2)n1`, for which the Potency entry is “inactive”.
Take `CN(C)C(=O)c1cccc(-c2cnc3c(NC=O)cc(-c4ccc(F)cc4)cn23)c1`: the Potency result is “inactive”.
On to `COc1cccc(C2CC(c3c(-c4ccccc4)c4cc(Cl)ccc4[nH]c3=O)=NN2S(C)(=O)=O)c1OC` (stereo not given), for which the Potency entry is “inactive”.
Next, `CC(=O)Nc1ccc(Nc2c3ccccc3nc3ccccc23)cc1`: 17.8 µM (active).
For `CCc1noc(C)c1C(=O)N1CCSC1=Nc1cccc(Cl)c1C`, the Potency result was “inactive”.
Under `Cc1nc2ccc(NC(=O)c3cccc(S(=O)(=O)N(C)c4ccccc4)c3)cc2s1` stands 3.16 µM (active); under `Cn1nnnc1Sc1ncnc2scc(-c3cccc(S(C)(=O)=O)c3)c12`, 22.4 µM (active); under `O=[N+]([O-])c1ccc(C[n+]2cccc3ccc4cccnc4c32)cc1`, “inactive”.
In the case of `COc1cccc(-c2nc(N3CCN(C)CC3)c3ccccc3n2)c1O`, the Potency result was “inactive”.
Next, `Cc1ccc2nc3cc([N+](=O)[O-])cc([N+](=O)[O-])c3cc2c1`: 17.8 µM (active); `O=C(C1CC(=O)N(c2ccc3c(c2)OCCO3)C1)N1CCN(c2ccccc2)CC1` (stereo not given): “inactive”; `O=[N+]([O-])c1ccc(/C=N/N=C/c2ccc([N+](=O)[O-])o2)o1`: 7.94 µM (active).
Under `CCCc1cc(C(=O)Nc2ccc(C(=O)c3ccc(C)cc3)cc2)n(C)n1` stands “inactive”.
Under `O=C(N/N=C/c1cc([N+](=O)[O-])ccc1O)c1ccc(COc2ccc3c(c2)CCC3)o1` stands 11.2 µM (active).
Turning to `O=C(CN1CCCc2ccccc21)N/N=C/c1ccccc1O`, the Potency entry is “inactive”.
Under `O=C(Nc1ccc2c(c1)CCC2)C1CCN(c2c3c(nc4ncnn24)CCC3)CC1` stands “inactive”; under `CCC(C)(C)c1ccc(Oc2ccc(N)cc2)cc1`, “inactive”; under `CCCC(=O)Nc1c(C(=O)OCC)[nH]c2ccccc12`, “inactive”.
As for `COc1ccc(-c2nnc(NC(=O)c3ccc(S(=O)(=O)N4COCC4(C)C)cc3)o2)cc1`, the Potency entry is “inactive”.
As for `N#CCc1nc2ccccc2c(=O)[nH]1`, the Potency result was “inactive”.
Next, `Cc1nonc1C(=O)N/N=C/c1ccc(O)cc1O`: “inactive”; `O=C(CNC(=O)c1ccccc1O)N/N=C/c1cc(Br)ccc1OC(=O)/C=C/c1ccco1`: “inactive”; `Nc1cccc2c1C(=O)N(C(=O)/C=C/c1cccc(Br)c1)C2=O`: “inactive”.
Under `CCOC(=O)C1CCN(C(=O)c2c(C)oc3c2C(=O)c2ccccc2C3=O)CC1` stands 25.1 µM (active).
`CCCOc1ccccc1C1NC(=O)NC(C)=C1C(=O)OCc1ccccc1` (stereo not given): the Potency entry is “inactive”.
